Data reported in PubChem BioAssay (EPA / NIEHS).
Where “and” joins values, the source holds several entries; their conditions need not be identical. Equal values may be shown once. Records with an inconclusive call do not appear. Some compounds were tested as several samples or in several runs, with calls that do not always agree. Calls of active or inactive are those of the source. The calls were made as follows: active = hit-call score of the fitted dose curve at least 0.9, where 1 is the maximum; inconclusive = response in the unintended direction; inactive = score below 0.9.

System: not listed separately
Experiment: CCTE_Simmons_CellTiterGLO_HEK293T: Viability Assessment in CCTE's Assays for Thyroperoxidase (TPO) Inhibition, Simmons Lab (AID 2283665);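 as to AC50: cells exposed to compound for 24 h before readout; actives reduce ATP signal below DMSO vehicle meaning cytotoxicity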
How it was run: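 Cells were seeded overnight, then exposed to an eight-point series up to 87.5 uM final for 24 hours. CellTiter-Glo reagent was added and luminescence read after 20 min, giving ATP-based viability versus DMSO.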

| SMILES | outcome | AC50 |
| --- | --- | --- |
| CCCCOCCOCCOCc1cc2c(cc1CCC)OCO2 | inactive |  |
| c1ccc(Nc2ccccc2)cc1 |  | 89.8 µM (active) |
| S=C(S)NCCNC(=S)S.[Mn+2].[S-]C([S-])=NCCN=C([S-])[S-].[Zn+2] | inactive |  |
| CCOC(=O)C(C)Oc1ccc(Oc2nc3ccc(Cl)cc3o2)cc1 (stereo not given) | inactive |  |
| O=C(c1ccc(O)cc1O)c1ccc(O)cc1O | inactive |  |
| CC(C)(c1ccc(O)cc1)c1ccc(O)cc1 | inactive |  |
| N[C@@H](Cc1cc(I)c(Oc2ccc(O)c(I)c2)c(I)c1)C(=O)O |  | 43.8 µM (active) |
| CCCOC(=O)c1ccc(C(=O)OCCC)nc1 | inactive |  |
| CC(C)CCCCCCc1ccc(O)cc1 |  | 6.47 µM (active) |
| Oc1ccc(C(c2ccc(O)cc2)C(Cl)(Cl)Cl)cc1 |  | 28.8 µM (active) |
| O=C(Nc1ccc([N+](=O)[O-])cc1Cl)c1cc(Cl)ccc1O |  | 5.34 µM (active) |
| N#CSCSc1nc2ccccc2s1 |  | 9.18 µM (active) |
| CSC(=O)c1cccc2nnsc12 | inactive |  |

Read-out: alkyl and aryl transferase (GSTA2), GSTA2 (gene 2939)
Experiment: CLD_GSTA2_6hr: CellzDirect (CLD) Gene Expression Assay for alkyl and aryl transferase (GSTA2) at 6 hours (AID 2283666)
How it was run: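 GSTA2 transcript induction at 6 h, quantified by nuclease protection (qNPA) with chemiluminescent detection, in human liver primary hepatocytes exposed to several compound concentrations with 0.2% DMSO as baseline; phase-contrast morphology annotated apparent cytotoxicity.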

| SMILES | outcome |
| --- | --- |
| CCCN(CCC)c1c([N+](=O)[O-])cc(C(F)(F)F)c(N)c1[N+](=O)[O-] | inactive |
| O=C(O)C1(C(=O)Nc2ccc(Cl)cc2Cl)CC1 | inactive |
| c1ccc(Nc2ccccc2)cc1 | inactive |
| CCN(Cc1c(F)cccc1Cl)c1c([N+](=O)[O-])cc(C(F)(F)F)cc1[N+](=O)[O-] | inactive |
| COCCO | inactive |
| CCOC(=O)C(C)Oc1ccc(Oc2nc3ccc(Cl)cc3o2)cc1 (stereo not given) | inactive |
| CC(C)(c1ccc(O)cc1)c1ccc(O)cc1 | inactive |
| CCCN(CCC)C(=O)SCC | inactive |
| S=C([S-])NCCNC(=S)[S-].[Mn+2] | inactive |
| CCCCOC(=O)C(C)Oc1ccc(Oc2ccc(C(F)(F)F)cn2)cc1 (stereo not given) | inactive |
| CN(C)C(=O)Nc1ccc(Cl)c(Cl)c1 | inactive |
| CCN(CC)C(=O)c1cccc(C)c1 | inactive |
| CCCCCOC(=O)COc1cc(N2C(=O)C3=C(CCCC3)C2=O)c(F)cc1Cl | inactive |
| C=CCOC(Cn1ccnc1)c1ccc(Cl)cc1Cl (stereo not given) | inactive |
| CC(C)(C)[C@@H](O)[C@@H](Cc1ccc(Cl)cc1)n1cncn1 | inactive |
| CCSC(=O)N(CC(C)C)CC(C)C | inactive |
| CCC(C)OC(=O)N1CCCCC1CCO (stereo not given) | inactive |
| Oc1ccc(C(c2ccc(O)cc2)C(Cl)(Cl)Cl)cc1 | inactive |
| COc1c(Cl)ccc(Cl)c1C(=O)O | inactive |
| O=C(Nc1ccc([N+](=O)[O-])cc1Cl)c1cc(Cl)ccc1O | inactive |
| CCNc1nc(N)nc(Cl)n1 | inactive |
| N#CSCSc1nc2ccccc2s1 | inactive |
| CSC(=O)c1cccc2nnsc12 | inactive |
| c1ccc2[nH]c(-c3cscn3)nc2c1 | inactive |

System: not listed separately
Experiment: Tanguay_ZF_120hpf_TR_legacy: (Legacy) Oregon State University Tanguay Lab 120 Hour Post-fertilization zebrafish Assay for Touch Response (AID 2283667)
How it was run: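 Readout is presence or absence of touch response in 120 hpf zebrafish larvae, assessed by brightfield observation after continuous static exposure at 28C. Final vehicle was 0.64% (vol/vol) DMSO.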

| SMILES | outcome | AC50 |
| --- | --- | --- |
| CCCN(CCC)c1c([N+](=O)[O-])cc(C(F)(F)F)c(N)c1[N+](=O)[O-] | inactive |  |
| O=C(O)C1(C(=O)Nc2ccc(Cl)cc2Cl)CC1 | inactive |  |
| CCCCOCCOCCOCc1cc2c(cc1CCC)OCO2 | inactive |  |
| c1ccc(Nc2ccccc2)cc1 | inactive |  |
| S=C(S)NCCNC(=S)S.[Mn+2].[S-]C([S-])=NCCN=C([S-])[S-].[Zn+2] | inactive |  |
| CCN(Cc1c(F)cccc1Cl)c1c([N+](=O)[O-])cc(C(F)(F)F)cc1[N+](=O)[O-] | inactive |  |
| COCCO | inactive |  |
| CCOC(=O)C(C)Oc1ccc(Oc2nc3ccc(Cl)cc3o2)cc1 (stereo not given) | inactive |  |
| CC(C)(c1ccc(O)cc1)c1ccc(O)cc1 |  | 47.4 µM (active) and 24.4 µM (active) and 46 µM (active) |
| CCCN(CCC)C(=O)SCC | inactive |  |
| S=C([S-])NCCNC(=S)[S-].[Mn+2] | inactive |  |
| CCCCOC(=O)C(C)Oc1ccc(Oc2ccc(C(F)(F)F)cn2)cc1 (stereo not given) | inactive |  |
| N[C@@H](Cc1cc(I)c(Oc2ccc(O)c(I)c2)c(I)c1)C(=O)O |  | 7.63 µM (active) |
| CN(C)C(=O)Nc1ccc(Cl)c(Cl)c1 | inactive |  |
| CCCOC(=O)c1ccc(C(=O)OCCC)nc1 | inactive |  |
| CCN(CC)C(=O)c1cccc(C)c1 | inactive |  |
| CCCCCOC(=O)COc1cc(N2C(=O)C3=C(CCCC3)C2=O)c(F)cc1Cl | inactive |  |
| CC(C)CCCCCCc1ccc(O)cc1 | inactive |  |
| C=CCOC(Cn1ccnc1)c1ccc(Cl)cc1Cl (stereo not given) | inactive |  |
| CC(C)(C)[C@@H](O)[C@@H](Cc1ccc(Cl)cc1)n1cncn1 | inactive |  |
| CCSC(=O)N(CC(C)C)CC(C)C | inactive |  |
| CCC(C)OC(=O)N1CCCCC1CCO (stereo not given) | inactive |  |
| COc1c(Cl)ccc(Cl)c1C(=O)O | inactive |  |
| CCNc1nc(N)nc(Cl)n1 | inactive |  |
| N#CSCSc1nc2ccccc2s1 | inactive |  |
| CSC(=O)c1cccc2nnsc12 | inactive |  |
| c1ccc2[nH]c(-c3cscn3)nc2c1 | inactive |  |

Read-out: not listed separately
Experiment: CLD_ACTIN_24hr: CellzDirect (CLD) Gene Expression Assay for Baseline Control (Actin) at 24 hours (AID 2283670)
How it was run: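 This 24 h qNPA (S1 nuclease protection, chemiluminescence) actin transcript readout in cultured human liver primary cells serves as baseline control. Signal is fitted upward relative to 0.2% DMSO; chemicals tested at multiple concentrations across two donor preparations.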

| SMILES | outcome |
| --- | --- |
| O=C(O)C1(C(=O)Nc2ccc(Cl)cc2Cl)CC1 | inactive |
| c1ccc(Nc2ccccc2)cc1 | inactive |
| S=C(S)NCCNC(=S)S.[Mn+2].[S-]C([S-])=NCCN=C([S-])[S-].[Zn+2] | inactive |
| CCOC(=O)C(C)Oc1ccc(Oc2nc3ccc(Cl)cc3o2)cc1 (stereo not given) | inactive |
| CC(C)(c1ccc(O)cc1)c1ccc(O)cc1 | inactive |
| CCCN(CCC)C(=O)SCC | inactive |
| CCCCOC(=O)C(C)Oc1ccc(Oc2ccc(C(F)(F)F)cn2)cc1 (stereo not given) | inactive |
| CCCOC(=O)c1ccc(C(=O)OCCC)nc1 | inactive |
| CCCCCOC(=O)COc1cc(N2C(=O)C3=C(CCCC3)C2=O)c(F)cc1Cl | inactive |
| C=CCOC(Cn1ccnc1)c1ccc(Cl)cc1Cl (stereo not given) | inactive |
| CC(C)(C)[C@@H](O)[C@@H](Cc1ccc(Cl)cc1)n1cncn1 | inactive |
| CCC(C)OC(=O)N1CCCCC1CCO (stereo not given) | inactive |
| Oc1ccc(C(c2ccc(O)cc2)C(Cl)(Cl)Cl)cc1 | inactive |
| COc1c(Cl)ccc(Cl)c1C(=O)O | inactive |
| N#CSCSc1nc2ccccc2s1 | inactive |
| CSC(=O)c1cccc2nnsc12 | inactive |
